This note sets out measurements from PubChem BioAssay (NCI).

Where “and” joins values, the source holds several entries; their conditions need not be identical. Equal entries are not always repeated. This is part of a sample that, as a whole, favours compounds with a hit. Of some 83,000 tested, about 20% had one in any assay.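 The endpoint reported here, percent growth, reads 100 for growth as untreated, 0 for no net growth and -100 for all cells dead.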 Calls of active or inactive are those of the source. The calls were made as follows: active = growth percent below 10; inactive = the rest.

The test system of this assay is HCT-116 colon. Kind of assay: NCI-60 one-dose screen, 48 h (100 = growth as untreated, 0 = no growth, -100 = all killed). Particulars: 10 µM unless noted.
As for `c1ccc(-c2cn3c(-c4c[nH]c5ccccc45)csc3n2)cc1`, the growth was 64.5% (inactive).

Take `O=C(/C=C/c1ccccc1Cl)Nc1ncc(Cc2cc(Cl)ccc2Cl)s1`: the growth is 17.3% (inactive).

`O=C(CCCCCCNC(=O)c1csc(Br)n1)NO`: the growth is 3.29% (active).

For `CCOC(=O)c1cnc2c(-c3ccc(Cl)c(Cl)c3)cnn2c1`, the growth was 62.7% (inactive).

On to `Cc1csc(/N=C(N)/N=C(\N)c2cccc(Br)c2)n1`, for which the growth was 88.8% (inactive).

Regarding `CN1CCN(c2ccc(Nc3nc(NCCNC(=O)c4ccccc4)c4sccc4n3)cc2)CC1`, the growth was 0.236% (active).

Regarding `C#Cc1cc(OC)c(C(=O)Nc2ccc(F)cc2C(=O)Nc2cccc(S(=O)(=O)C(F)(F)F)c2)cn1`, the growth is 3.82% (active).

For the molecule `CCCN1C=C/C(=C\C(=O)n2ccc3ccccc32)c2ccccc21`, the growth is 69% (inactive).

As for `CNC(=O)c1cc(-n2ccc3cc(NC(=O)Nc4ccc(N5CCN(C)CC5)c(C(F)(F)F)c4)ccc32)ccn1`, the growth is -17.4% (active).

As for `Fc1cc(F)cc(NNC(=S)c2ccccc2)c1`, the growth is 20.9% (inactive).

For `CCCCCCCCCCCC(=O)NC(C)(C)C(=O)N1CCCC1C(=O)NC(C)(C)C(=O)NC(C)(C)C(=O)N1CCCC1C(=O)NC(C)(C)C(=O)NC(C)(C)C(=O)N1CCCC1C(=O)NC(C)C(=O)NCCC(=O)NC(C)C(=O)NC(C)(C)C(=O)NC(C)(C)C(=O)NC(C)(C)C(=O)NCCC(=O)NC(C)(C)C(=O)NC(C)(C)C(=O)NC(C)(C)C(=O)NC(C)C(=O)NCCC(=O)O` (stereo unspecified), the growth is -94.8% (active).

On to `CC[C@]12C=CCN3CC[C@@]4(c5ccc(OC)cc5N(C)[C@H]4[C@@](O)(C(=O)OC)[C@@H]1OC(=O)CCN1CCc4ccccc4C1)[C@@H]32`, for which the growth is 90.9% (inactive).

As to `O=C(CCCCCCNC(=O)C(O)(O)C(F)(F)F)Nc1ccc(-c2ccccc2)cc1`, the growth is 4.14% (active).

Take `Brc1cccc(-c2cc(-c3cnc4c(c3)OCCO4)n[nH]2)c1`: the growth is 27.4% (inactive).

For `CS(=O)(=O)c1ccc(/C(=N/N=C(N)N)c2ccc(Cl)cc2)cc1`, the growth is 73.8% (inactive).

As for `CCN1CCN(c2ccc(NC(=O)Nc3ccc4c(ccn4-c4ccnc(C(=O)NC)c4)c3)cc2C(F)(F)F)CC1`, the growth is 58.6% (inactive).

As for `Cc1ccc2c(n1)C(=O)C(Cl)=C(Nc1ccc(C#N)cc1)C2=O`, the growth is 67.9% (inactive).

Take `NS(=O)(=O)c1ccc(Nc2nc(Nc3ccccc3)nc(N3N=C(c4ccc(Cl)cc4)CC3c3ccc(Cl)cc3)n2)cc1` (stereo unspecified): the growth is 14.1% (inactive).

Consider `COC(=O)c1cccc(NC2=C(Cl)C(=O)c3nc(C)ccc3C2=O)c1`, for which the growth was 27.2% (inactive).

In the case of `C#CCN(C)CCCOc1ccc(NCc2ccc(/C=C/C(=O)NO)cc2)cc1Cl`, the growth is 9.47% (active).

Turning to `Cc1nc(N)sc1-c1csc(Nc2ccc(C(F)(F)F)cc2)n1`, the growth was 20.6% (inactive).

`COc1ccc(-c2nc(C#N)c(N3CCC(S(=O)(=O)N4CCOCC4)CC3)o2)cc1`: the growth is 110% (inactive).

`O=C(CCCCCCN1CC(=O)N2[C@@H](c3ccc(Cl)s3)c3[nH]c4ccccc4c3C[C@H]2C1=O)NO`: the growth is 13% (inactive).

Regarding `C#C[C@]1(O)CC[C@H]2[C@@H]3CC=C4c5sc(N(C)c6ccccc6)nc5CC[C@]4(C)[C@H]3CC[C@@]21C`, the growth is 48.4% (inactive).

`COc1ccc(/C=N/NC(=O)c2c(N)nn(C)c2Nc2ccccc2)cc1Oc1ccccc1`: the growth was 79.8% (inactive).

For the molecule `CCOC(=O)c1cccc(NC2=C(Cl)C(=O)C(C)=C(C)C2=O)c1`, the growth was 84.9% (inactive).

Consider `Cc1ccc(NC(=O)Nc2nc3ccc([N+](=O)[O-])cc3s2)cc1`, for which the growth is 1.1% (active).

Turning to `Oc1[nH]c2ccc(Cl)cc2c1N=Nc1nc(N=Nc2c(O)[nH]c3ccc(Cl)cc23)nc(N2CCOCC2)n1`, the growth is 45.4% (inactive).

Take `C[C@H](Nc1ncnc2ccc(-c3cnc(Cl)c(NS(C)(=O)=O)c3)cc12)c1ccccc1`: the growth is -61.4% (active).

As for `Brc1ccc(-c2cc(-c3ccc4c(c3)OCCO4)n[nH]2)s1`, the growth is 24.7% (inactive).

On to `C/C=C/CC(C)C(O)[C@H](NC(=O)[C@@H]1CCCN1C(=O)[C@](C)(CC)NC(=O)CCCCCCCCC)C(=O)N[C@@](C)(CC)C(=O)N[C@@H](CCC(N)=O)C(=O)N[C@H](CCC(N)=O)C(=O)NC(C)(C)C(=O)NC(C)(C)C(=O)N[C@@H](CCC(N)=O)C(=O)N[C@H](CC(C)C)C(=O)N[C@H](CO)CC(C)C` (stereo partly specified), for which the growth was 70.6% (inactive) and -7.45% (active).
